These sequences were tested against T1, GABPA (Homo sapiens, UniProt Q06546 1-454) (assay: DAPPL (digital affinity profiling via proximity ligation, sequencing); 10 mM Tris-HCl pH 7.5, 50 mM NaCl, 1 mM DTT, 4% glycerol, room temperature, 30 min; GST-TFs on glutathione beads, 16-mer random dsDNA library, 0.1% formaldehyde crosslink after washing; high values mean tight binding). Details: protein: recombinant; tags: N-terminal GST; dsDNA, one strand shown.
T1 sequence: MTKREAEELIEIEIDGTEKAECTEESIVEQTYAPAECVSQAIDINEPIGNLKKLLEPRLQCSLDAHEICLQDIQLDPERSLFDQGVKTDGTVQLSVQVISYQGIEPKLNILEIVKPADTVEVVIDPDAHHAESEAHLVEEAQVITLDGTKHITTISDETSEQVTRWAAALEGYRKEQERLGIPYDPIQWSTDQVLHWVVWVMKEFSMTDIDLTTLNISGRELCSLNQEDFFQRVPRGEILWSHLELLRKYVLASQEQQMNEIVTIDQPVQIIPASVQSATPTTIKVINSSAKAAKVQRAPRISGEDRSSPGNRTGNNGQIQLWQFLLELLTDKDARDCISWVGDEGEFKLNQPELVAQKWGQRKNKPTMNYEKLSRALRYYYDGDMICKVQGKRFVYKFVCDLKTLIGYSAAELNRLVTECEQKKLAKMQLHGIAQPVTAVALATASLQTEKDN
Outline: (§1)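 After expression in yeast as GST fusions, human transcription factors were bound to glutathione beads, DNA-barcoded and mixed with a tag-only sample. The pools were incubated with 200 nmole of a 16-mer random double-stranded DNA library in Tris/NaCl/DTT/glycerol buffer (30 min, room temperature), washed and crosslinked with 0.1% formaldehyde. Proximity ligation with BsaI/T4 ligase ran for 1 h at 37 °C, before PCR amplification and sequencing on an Illumina NextSeq500. Binding signal is a hexamer's read frequency for a factor divided by its frequency for the tag-only sample.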

AAGCAC was tested. Which binding signal did it give?
The binding signal was 1.15 fold enrichment (6-mer frequency, TF over GST control).

How did the binding signal turn out when CGATCG was run?
Its binding signal is 1.14 fold enrichment (6-mer frequency, TF over GST control).

Which binding signal does the source give for ACTCGC here?
The binding signal was 1.18 fold enrichment (6-mer frequency, TF over GST control).

With CTGTCC as the sequence, how does the binding signal read?
Its binding signal is 1.29 fold enrichment (6-mer frequency, TF over GST control).

With TTAGCG as the sequence, how does the binding signal read?
Its binding signal is 1.03 fold enrichment (6-mer frequency, TF over GST control).

TAATGA was tested. Which binding signal did it give?
The binding signal was 1.26 fold enrichment (6-mer frequency, TF over GST control).

For GGTAAT, which binding signal is on record?
Its binding signal is 1.22 fold enrichment (6-mer frequency, TF over GST control).

TATCGC was tested. Which binding signal did it give?
The binding signal was 1.23 fold enrichment (6-mer frequency, TF over GST control).

With TGCGCA as the sequence, how does the binding signal read?
The binding signal was 1.07 fold enrichment (6-mer frequency, TF over GST control).

For CCGGGT, which binding signal is on record?
Its binding signal is 1.01 fold enrichment (6-mer frequency, TF over GST control).

How did the binding signal turn out when TCTATG was run?
The binding signal was 1.21 fold enrichment (6-mer frequency, TF over GST control).

For ATTGCT, which binding signal is on record?
Its binding signal is 1.27 fold enrichment (6-mer frequency, TF over GST control).

For ATGTGC, which binding signal is on record?
Its binding signal is 1.1 fold enrichment (6-mer frequency, TF over GST control).

How did the binding signal turn out when TTTCCT was run?
Its binding signal is 2.32 fold enrichment (6-mer frequency, TF over GST control).

With GCTCTG as the sequence, how does the binding signal read?
The binding signal was 1.03 fold enrichment (6-mer frequency, TF over GST control).

For ATAGCT, which binding signal is on record?
Its binding signal is 1.2 fold enrichment (6-mer frequency, TF over GST control).

CCCTGT was tested. Which binding signal did it give?
The binding signal was 1.2 fold enrichment (6-mer frequency, TF over GST control).

With AATCAG as the sequence, how does the binding signal read?
Its binding signal is 1.19 fold enrichment (6-mer frequency, TF over GST control).

For CGAAGC, which binding signal is on record?
Its binding signal is 1.36 fold enrichment (6-mer frequency, TF over GST control).

How did the binding signal turn out when CCGCGT was run?
Its binding signal is 1.06 fold enrichment (6-mer frequency, TF over GST control).

What follows are sequences tested against T2, ERG (Homo sapiens, UniProt P11308 1-479) in the same assay as above. Details: protein: recombinant; tags: N-terminal GST; dsDNA, one strand shown.
T2 sequence: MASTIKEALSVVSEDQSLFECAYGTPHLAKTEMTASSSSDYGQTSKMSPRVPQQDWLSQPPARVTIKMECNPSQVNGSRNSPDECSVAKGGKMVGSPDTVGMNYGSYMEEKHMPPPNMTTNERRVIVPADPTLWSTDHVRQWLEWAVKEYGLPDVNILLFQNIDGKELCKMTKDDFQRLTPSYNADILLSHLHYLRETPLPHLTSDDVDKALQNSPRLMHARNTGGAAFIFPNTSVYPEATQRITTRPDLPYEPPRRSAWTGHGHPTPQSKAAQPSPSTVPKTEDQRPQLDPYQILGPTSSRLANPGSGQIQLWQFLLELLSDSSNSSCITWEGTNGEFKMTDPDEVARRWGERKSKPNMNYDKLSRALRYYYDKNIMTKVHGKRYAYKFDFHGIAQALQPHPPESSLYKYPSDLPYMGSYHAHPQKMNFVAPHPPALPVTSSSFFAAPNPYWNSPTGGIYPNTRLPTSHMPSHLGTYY
Outline: as §1

GTGCTC was tested. Which binding signal did it give?
Its binding signal is 1.2 fold enrichment (6-mer frequency, TF over GST control).

How did the binding signal turn out when CTTGAA was run?
The binding signal was 1.12 fold enrichment (6-mer frequency, TF over GST control).

For GATTTG, which binding signal is on record?
The binding signal was 1.11 fold enrichment (6-mer frequency, TF over GST control).

For GCGTTC, which binding signal is on record?
The binding signal was 1.03 fold enrichment (6-mer frequency, TF over GST control).

Which binding signal does the source give for TCTGTG here?
Its binding signal is 1.07 fold enrichment (6-mer frequency, TF over GST control).

For GAAGTA, which binding signal is on record?
Its binding signal is 2.03 fold enrichment (6-mer frequency, TF over GST control).

For TACGGA, which binding signal is on record?
The binding signal was 1.37 fold enrichment (6-mer frequency, TF over GST control).

Which binding signal does the source give for ACACAC here?
Its binding signal is 1.22 fold enrichment (6-mer frequency, TF over GST control).

With GCTGAA as the sequence, how does the binding signal read?
The binding signal was 1.03 fold enrichment (6-mer frequency, TF over GST control).

With TCACAA as the sequence, how does the binding signal read?
The binding signal was 1.11 fold enrichment (6-mer frequency, TF over GST control).

Which binding signal does the source give for GCGCCT here?
Its binding signal is 1.04 fold enrichment (6-mer frequency, TF over GST control).

CTGGAC was tested. Which binding signal did it give?
Its binding signal is 1.13 fold enrichment (6-mer frequency, TF over GST control).

For GTATAC, which binding signal is on record?
The binding signal was 1.24 fold enrichment (6-mer frequency, TF over GST control).

Which binding signal does the source give for TATTTC here?
The binding signal was 2.32 fold enrichment (6-mer frequency, TF over GST control).

Which binding signal does the source give for CCGAAA here?
Its binding signal is 1.2 fold enrichment (6-mer frequency, TF over GST control).

How did the binding signal turn out when ACCTTG was run?
Its binding signal is 1.1 fold enrichment (6-mer frequency, TF over GST control).

CAACAC was tested. Which binding signal did it give?
The binding signal was 1.1 fold enrichment (6-mer frequency, TF over GST control).

How did the binding signal turn out when GTATAA was run?
Its binding signal is 1.06 fold enrichment (6-mer frequency, TF over GST control).

How did the binding signal turn out when TCGATG was run?
The binding signal was 1.06 fold enrichment (6-mer frequency, TF over GST control).

For GGCCTA, which binding signal is on record?
The binding signal was 1.37 fold enrichment (6-mer frequency, TF over GST control).

For AAGCAC, which binding signal is on record?
The binding signal was 1.19 fold enrichment (6-mer frequency, TF over GST control).

CGATCG was tested. Which binding signal did it give?
Its binding signal is 1.1 fold enrichment (6-mer frequency, TF over GST control).

ACTCGC was tested. Which binding signal did it give?
The binding signal was 1.09 fold enrichment (6-mer frequency, TF over GST control).

Which binding signal does the source give for CTGTCC here?
The binding signal was 1.28 fold enrichment (6-mer frequency, TF over GST control).

How did the binding signal turn out when TTAGCG was run?
Its binding signal is 1.05 fold enrichment (6-mer frequency, TF over GST control).

For TAATGA, which binding signal is on record?
The binding signal was 1.02 fold enrichment (6-mer frequency, TF over GST control).

For GGTAAT, which binding signal is on record?
The binding signal was 1.08 fold enrichment (6-mer frequency, TF over GST control).

How did the binding signal turn out when TATCGC was run?
The binding signal was 1.15 fold enrichment (6-mer frequency, TF over GST control).

Which binding signal does the source give for TGCGCA here?
Its binding signal is 1.07 fold enrichment (6-mer frequency, TF over GST control).

How did the binding signal turn out when CCGGGT was run?
Its binding signal is 1.12 fold enrichment (6-mer frequency, TF over GST control).

How did the binding signal turn out when TCTATG was run?
Its binding signal is 1.03 fold enrichment (6-mer frequency, TF over GST control).

How did the binding signal turn out when ATTGCT was run?
Its binding signal is 1.25 fold enrichment (6-mer frequency, TF over GST control).

Which binding signal does the source give for ATGTGC here?
The binding signal was 1.14 fold enrichment (6-mer frequency, TF over GST control).

How did the binding signal turn out when TTTCCT was run?
The binding signal was 2.72 fold enrichment (6-mer frequency, TF over GST control).

With GCTCTG as the sequence, how does the binding signal read?
Its binding signal is 1.01 fold enrichment (6-mer frequency, TF over GST control).

Which binding signal does the source give for ATAGCT here?
The binding signal was 1.07 fold enrichment (6-mer frequency, TF over GST control).

How did the binding signal turn out when CCCTGT was run?
The binding signal was 1.21 fold enrichment (6-mer frequency, TF over GST control).

For AATCAG, which binding signal is on record?
The binding signal was 1.07 fold enrichment (6-mer frequency, TF over GST control).

With CGAAGC as the sequence, how does the binding signal read?
The binding signal was 1.23 fold enrichment (6-mer frequency, TF over GST control).

For CCGCGT, which binding signal is on record?
The binding signal was 1.13 fold enrichment (6-mer frequency, TF over GST control).

From PMC7862700, “An all-to-all approach to the identification of sequence-specific readers for epigenetic DNA modifications on cytosine”
